Experimental data published in PubChem BioAssay (NCI).
About 83,000 compounds went through this panel and 20% of them were active in at least one assay; those are over-represented in the sample as a whole.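 Plates (96-well) were seeded with cells, treated with compound at one concentration, and incubated for 48 hours before percent growth was determined.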 Unmarked numbers belong to inactive results. The source made the active and inactive calls. How the source made its calls: active means growth percent below 10; inactive means the rest.

Tests used:
Assay in all cases: NCI-60 one-dose screen, 48 h (100 = growth as untreated, 0 = no growth, -100 = all killed)
Settings in all cases: 10 µM
[1] = system: EKVX NSCLC
[2] = system: SN12C renal
[3] = system: UO-31 renal
[4] = system: TK-10 renal
[5] = system: ACHN renal
[6] = system: CAKI-1 renal
[7] = system: A498 renal
[8] = system: CCRF-CEM leukemia
[9] = system: MOLT-4 leukemia
[10] = system: SR leukemia
[11] = system: RPMI-8226 leukemia
[12] = system: OVCAR-8 ovarian
[13] = system: OVCAR-5 ovarian
[14] = system: OVCAR-4 ovarian
[15] = system: SK-OV-3 ovarian
[16] = system: IGROV1 ovarian
[17] = system: OVCAR-3 ovarian
[18] = system: HS 578T breast
[19] = system: NCI/ADR-RES ovarian
[20] = system: SK-MEL-2 melanoma

Row | SMILES | growth [1] [%] | growth [2] [%] | growth [3] | growth [4] | growth [5] | growth [6] | growth [7] | growth [8] | growth [9] | growth [10] | growth [11] | growth [12] | growth [13] | growth [14] | growth [15] | growth [16] | growth [17] | growth [18] | growth [19] | growth [20]
1 | COc1ccc(Cc2cnc(N)nc2N)cc1OC | 115 | 96.1 | 78% | 110% | 96.5% | 89.1% | 73.4% | 102% | 104% | 98.9% | 102% | 96.2% | 100% | 106% | 96% | 112% | 106% | 105% | 99.7% | –
2 | c1ccc(CSc2ncccc2-c2nnc(SCCN3CCOCC3)o2)cc1 | 108 | 114 | 89.4% | 118% | 124% | 100% | 107% | 103% | 103% | 104% | 104% | 109% | 119% | 106% | 109% | 98.3% | 120% | 133% | 107% | –
3 | C[N+]1(CCCCC[N+]2(C)CCCC2)CCCC1 | 80 | 62.4 | 78.5% | 108% | 97.2% | 78.6% | 108% | 67.5% | 91% | 97.4% | 61.7% | 78.1% | 72.9% | 97.4% | 68.9% | 105% | 107% | 106% | – | –
4 | COc1cc(/C=C/c2cc(/C=C/c3ccc(O)c(OC)c3)n(C(=O)Nc3ccc(C)cc3)n2)ccc1O | 20.3 | 18.3 | 0.972% (active) | 28.5% | 16.1% | 8.65% (active) | -12% (active) | 0.439% (active) | 0.114% (active) | -14.7% (active) | -14.5% (active) | -2.98% (active) | 20.5% | 16.1% | -29.1% (active) | 4.76% (active) | -34.1% (active) | -16% (active) | 20.5% | –
5 | O=C(CNc1nnc(-c2cccnc2SCc2ccccc2)s1)Nc1nc(Cl)cc(Cl)n1 | 112 | 103 | 77.4% | 125% | 119% | 102% | 121% | 102% | 95.4% | 98.5% | 108% | 118% | 109% | 103% | 99.2% | 96.6% | 106% | 130% | 114% | –
6 | CCN(CC)CCCC(C)N=C(C1=C(C(=NC(C)CCCN(CC)CC)c2cccc(OC)c2)C(=O)NC1=O)c1cccc(OC)c1 (stereo not drawn) | – | – | -97.2% (active) | -31.1% (active) | -64% (active) | -57.9% (active) | 18.7% | -21.4% (active) | -15.7% (active) | 2.6% (active) | -30.6% (active) | -11.3% (active) | -3.07% (active) | -23.5% (active) | 9.81% (active) | – | -17.7% (active) | 16.4% | 4.23% (active) | -53.7% (active)
7 | Cc1ccc(NC(=O)N2CCCCC2)cc1[N+](=O)[O-] | – | 106 | 77.6% | – | 95% | – | 107% | 7.44% (active) | 137% | 39.3% | 41.7% | 72.2% | 101% | 111% | 112% | 87.3% | 115% | 54.8% | 95.4% | 119%
8 | CC(C)(C)c1nn(-c2ccccc2)c2c1CC1(CN2Cc2ccc(Cl)cc2)C(=O)c2ccccc2C1=O | – | 86.1 | 99.6% | 99.3% | 98.9% | – | 76.5% | 66.2% | – | – | 59.5% | 105% | 103% | 72.9% | 93.3% | – | 78.1% | 110% | 84.3% | 92.4%
